Data from PubChem BioAssay AID1511 (Johns Hopkins Ion Channel Center, 2009).
Screen size: about 310,000 compounds; about 1,600 (0.52%) were called active. The entries come from a sample that favours actives as a whole. A number with no mark means an inactive call.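 How the source made its calls: active means activation above the mean of controls blocked by dofetilide plus 5 SD; inactive means the rest.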

Each molecule was assayed against Voltage-gated inwardly rectifying potassium channel KCNH2 (Homo sapiens) (UniProt Q12809) (assay: compounds relieving dofetilide block of hERG – cell-based, CHO-hERG, FluxOR thallium flux, dofetilide IC70, primary screen (AID 1511;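 further: thallium influx through hERG after potassium depolarization seen as dye fluorescence rise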)). Conditions: dofetilide IC70 present, at 10 µM, hits give high values.
Sequence of Voltage-gated inwardly rectifying potassium channel KCNH2 (Homo sapiens) (Q12809 whole entry, looked up): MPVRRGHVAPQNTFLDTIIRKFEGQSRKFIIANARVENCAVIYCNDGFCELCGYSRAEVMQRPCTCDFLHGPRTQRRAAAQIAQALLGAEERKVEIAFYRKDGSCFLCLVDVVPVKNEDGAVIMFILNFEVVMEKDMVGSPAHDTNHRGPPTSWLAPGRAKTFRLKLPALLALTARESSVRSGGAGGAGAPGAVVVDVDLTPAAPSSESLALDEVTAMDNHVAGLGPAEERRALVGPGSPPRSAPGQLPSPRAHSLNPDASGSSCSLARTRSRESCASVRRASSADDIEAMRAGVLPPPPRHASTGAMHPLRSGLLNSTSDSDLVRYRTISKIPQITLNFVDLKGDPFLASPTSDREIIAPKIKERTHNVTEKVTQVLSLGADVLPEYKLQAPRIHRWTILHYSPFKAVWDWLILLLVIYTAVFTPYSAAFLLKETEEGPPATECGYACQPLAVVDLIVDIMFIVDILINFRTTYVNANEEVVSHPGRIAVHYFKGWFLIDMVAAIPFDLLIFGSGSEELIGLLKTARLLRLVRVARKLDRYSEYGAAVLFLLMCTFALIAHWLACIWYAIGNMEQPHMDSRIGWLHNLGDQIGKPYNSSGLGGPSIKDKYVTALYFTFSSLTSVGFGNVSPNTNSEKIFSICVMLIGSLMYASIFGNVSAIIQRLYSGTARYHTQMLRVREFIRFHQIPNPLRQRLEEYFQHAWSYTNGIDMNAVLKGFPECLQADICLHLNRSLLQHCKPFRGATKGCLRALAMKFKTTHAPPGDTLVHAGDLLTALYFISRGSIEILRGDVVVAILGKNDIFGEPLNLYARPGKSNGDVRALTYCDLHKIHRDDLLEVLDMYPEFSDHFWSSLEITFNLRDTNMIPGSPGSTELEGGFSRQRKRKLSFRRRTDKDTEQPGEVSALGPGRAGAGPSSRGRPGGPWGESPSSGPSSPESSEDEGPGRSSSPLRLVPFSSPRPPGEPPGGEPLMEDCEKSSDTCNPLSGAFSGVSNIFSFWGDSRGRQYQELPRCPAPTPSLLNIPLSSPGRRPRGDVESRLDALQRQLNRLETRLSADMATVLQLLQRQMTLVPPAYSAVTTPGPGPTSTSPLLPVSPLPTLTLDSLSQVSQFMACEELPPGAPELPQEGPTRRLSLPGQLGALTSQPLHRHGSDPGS

SMILES | activation (rescue from dofetilide block), less the hit threshold
COCCCNC(=O)CN1C(=O)CSc2ccc(S(=O)(=O)N3CCOCC3)cc21 | -5.64%
OC(c1nnc(-c2ccccc2)o1)c1cccs1 (stereo unspecified) | -10.2%
CCOC(=O)C1=C(C)Nc2sc(C(=O)c3ccc(Br)cc3)c(N)c2C1c1ccc(C(=O)OC)cc1 (stereo unspecified) | -8.23%
CCCCNC(=O)CCn1c(=S)[nH]c2cc3c(cc2c1=O)OCO3 | -6.01%
COc1ccc(/C=C2\SC(=N)N(c3ccc(F)cc3)C2=O)cc1 | -2.33%
Cc1ccc2nc(-c3ccncc3)cc(C(=O)Nc3ccc4c(c3)OCCO4)c2c1 | 6.28% (active)
CCc1cc2c(=O)c(-c3ccc(F)cc3)c(C(F)(F)F)oc2cc1OCC(=O)O | -11.1%
CCn1c(=S)[nH]c2sc3c(c2c1=O)CCCCC3 | 37.3% (active)
C=CCC1=C/C(=C\c2c(N)n3nc(CC(=O)N4CCOCC4)sc3nc2=O)C=C(OC)C1=O | -8.72%
CCCCCN1CC(O)=C(c2nc(-c3ccc(Cl)cc3)cs2)C1=N | -8.57%
O=C1CC(c2cccc(F)c2)C2=C(CCCC2=O)N1 (stereo unspecified) | -5.36%
CCC(C(=O)N1CCOCC1)n1c(C(=O)OC)cc2occc21 (stereo unspecified) | -6.73%
COc1cc(-c2noc(C3CCCN(S(=O)(=O)c4cccc(Cl)c4)C3)n2)cc(OC)c1OC (stereo unspecified) | -11.3%
O=C(/C=C/c1cccs1)NCc1cccnc1 | -8.68%
Cn1c(CC(=O)Nc2ccc(F)cc2)nnc1SCC(=O)NC1CCCCC1 | -1.47%
C[N+](C)(C)CCNC(=O)c1c(O)c2c([nH]c1=O)CCCC2 | 4.89% (active)
CS(=O)(=O)c1sc(C(=O)NC(=S)Nc2ccc(OC(F)(F)F)cc2)c2c1C=CCC2 | 6.46% (active)
CCOC(=O)CSC1=N/C(=C/c2ccc(-n3cncn3)cc2)C(=O)N1C(C)=O | -12%
N#Cc1c(-c2ccc(F)cc2)cc(C2CC2)nc1SCC(=O)c1cccs1 | 8.07% (active)
Nc1nnnn1/N=C/c1cccc(Br)c1 | -0.31%
CCOc1ccc(C(C)=O)cc1COC(=O)CNC(=O)c1cccs1 | -15.3%
O=C1Nc2cc(Cl)c(Cl)cc2N(O)N1c1ccccc1Cl | -11.3%
Cc1cccc(NC(=O)Cc2ccc(Br)cc2)n1 | -12.3%

SMILES | activation (rescue from dofetilide block), less the hit threshold
CCOc1ccc(N=C2SC(C(=O)O)CC(=O)N2C)cc1 (stereo unspecified) | -10.3%
CC1(C)Cc2c(sc(NC(=O)C(=O)N3CCOCC3)c2C#N)CO1 | -11.7%
COc1ccc(CCNC(=O)CSCc2ccc(Br)cc2)cc1OC | -9.1%
O=C1c2cccnc2C(=O)N1Cc1cccs1 | -8.43%
CCOC(=O)c1cc(-c2ccc(Cl)s2)nc2c1c(C)nn2C | -9.55%
CN(c1ccccc1)S(=O)(=O)c1cc(C(=O)OCC(=O)N2CCN(C(=O)c3ccco3)CC2)ccc1Cl | 5.23% (active)
CSc1ncccc1C(=O)Nc1nc2ccc(F)cc2s1 | -5.7%
Cc1ccc2nc(-c3ccncc3)cc(C(=O)Nc3ccncc3)c2c1 | -6.13%
Fc1ccc2nc(Nc3nc4c(s3)CCCC4)sc2c1 | 10.5% (active)
N#Cc1c(N)nc2c(c1N)CC(C(F)(F)F)O2 (stereo unspecified) | -1.93%
COc1ccc(C2(O)C(=O)Nc3ccccc32)cc1 (stereo unspecified) | 4.63% (active)
COCCCNC(=O)[C@H]1N2C(=O)c3ccccc3C2SC1(C)C (stereo partly specified) | -7.64%
Cc1ccc2c(c1)N(CC(=O)N1CCC(C)CC1)C(=O)c1cccnc1O2 | -4.18%
CCc1cc2c(=O)c(-c3ccon3)c(N)oc2cc1OC | 5.25% (active)
COc1nc(NC2CCCCC2)nc(N2CCCCCC2)n1 | -7.83%
FC(F)(F)Oc1ccc(NC(=S)NCc2ccccc2)cc1 | -9.66%
CC(C)c1nc2ccc(C(=O)O)cc2[nH]1 | -0.43%
Cn1cc(S(=O)(=O)N2CCN(c3ccc(F)cc3)CC2)c(=O)n(C)c1=O | -3.11%
O=C1CCN(CCc2ccccc2)CCN1CCOc1ccccc1 | -5.23%
CC(=O)Nc1ccc(NC(=O)CSc2nnnn2C2CCCCC2)cc1 | -7.91%
Cc1cc(O)c(C(=O)/C=C/c2c(F)c(F)c(F)c(F)c2F)c(=O)o1 | -23.3%
CC1CCN(S(=O)(=O)c2ccc3ncn(CC(=O)N(C)C4CCCCC4)c(=O)c3c2)CC1 | -5.76%
O=C(CSc1nnc(-c2ccccc2O)o1)NC1CCCCC1 | -7.03%
